Shown are actives, neighbours in structure and some others; about 4.6% of the full set was active somewhere.
TRHR PAM: TRH receptor (human) allosteric enhancement | TRHR cells, fluo-8 calcium fluorescence, EC20 TRH enhancement | enhancement, % at 2 µM | 0.66% of 360,000 active | AID 493056; in the data active = enhancement above about 30%; also: 0% is about no effect
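TRHR-expressing cells loaded with fluo-8 calcium dye were read kinetically (ex 480/em 530) during compound addition, then stimulated with an EC20 of TRH (10 nM final). Enhancement of the Gq-mediated intracellular calcium response was scored.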
D1 agonist: agonists of human D1 dopamine receptor; P21728; activation, % at 2 µM; AID 504660; 1% of 360,000 active; HEK293 T-REx D1 cells, calcium flux, agonist mode; also: 0% is about no effect
Target sequence (P21728 whole entry, looked up): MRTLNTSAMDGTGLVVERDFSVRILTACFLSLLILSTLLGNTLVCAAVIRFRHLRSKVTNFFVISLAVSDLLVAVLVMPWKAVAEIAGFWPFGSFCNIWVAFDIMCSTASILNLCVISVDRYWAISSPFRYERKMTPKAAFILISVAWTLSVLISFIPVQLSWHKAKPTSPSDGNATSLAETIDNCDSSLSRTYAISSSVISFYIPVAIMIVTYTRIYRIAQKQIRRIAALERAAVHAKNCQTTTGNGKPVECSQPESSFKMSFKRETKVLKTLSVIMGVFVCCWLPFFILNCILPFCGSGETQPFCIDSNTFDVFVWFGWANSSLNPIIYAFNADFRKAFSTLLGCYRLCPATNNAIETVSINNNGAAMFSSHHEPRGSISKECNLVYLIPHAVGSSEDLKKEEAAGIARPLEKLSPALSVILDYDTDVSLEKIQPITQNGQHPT
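Agonism was scored from calcium flux recorded over 180 s (1 read/s) after pintool compound addition, following a 10-cycle baseline. Cells were inducible force-coupled HEK293 TREx D1, plated overnight at 30 C and loaded with no-wash calcium dye.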
TRHR agonist: agonists of human TRH receptor; TRHR cells, calcium flux fluo-8, FDSS agonist mode; activation, % at 2 µM; 0.18% of 360,000 active; P34981; also: 0% is about no effect
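TRHR-expressing cells, plated overnight in medium with 10% serum, were loaded with fluo-8 calcium dye at room temperature. After a 10 s baseline, library compound was pin-added and calcium release was recorded kinetically (ex 480/em 530) as agonist response.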
D1 potentiator: potentiators of human D1 dopamine receptor; P21728; HEK293 TREx D1 cells, calcium flux, dopamine EC20 potentiation; potentiation, % at 10 µM; 0.036% of 360,000 active; AID 504651; in the data active = potentiation above about 30%; also: 0% is about no effect
D1 antag: blocks dopamine activation of the human D1 receptor | 3.2% of 360,000 active | activity change, negative = inhibition, % at 10 µM | AID 504652 | HEK293 TREx D1 cells, calcium flux, dopamine EC80; stronger effect = lower value; in the data active = activity change below about -30%; also: % is scaled to controls: 0 for no effect and ±100 for the full control effect
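Tetracycline-induced HEK293 Trex D1 cells, force-coupled to calcium, dye-loaded; compounds added and read 180 s, then EC80 dopamine added and calcium flux tracked kinetically another 180 s.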
Starred values were filed as active, the others as inactive; nt = no result given. Rule as the data show it, unless noted: active = activation above about 30%; inactive = the rest.

SMILES	TRHR PAM	D1 agonist	TRHR agonist	D1 potentiator	D1 antag
COc1c(NC(C)=O)c2ccccc2c2ccccc12	38.3*	-0.6	0.3	-4.8	1.2
CC1CC(C)CN(CC(=O)N2CCc3[nH]c4ccccc4c3C2)C1 (configuration not stated)	0.8	9.5	-0.5	0.5	-6.2
CCO[C@H]1OC(C(=O)NC2CC2)=C[C@@H](c2ccc(Br)cc2)[C@@H]1CCCO	1.2	-0.1	-0.6	-6.2	-58.8*
COc1cc(/C=C2\CC/C(=C\c3ccc(OCCO)c(OC)c3)C2=O)ccc1OCCO	27.9	99.3*	113.6*	-1.5	0.5
Cc1ccc(-n2ncc3c(NCCc4ccc(S(N)(=O)=O)cc4)ncnc32)cc1	-3.8	-3.2	0.1	-4.1	-48.1*
O=C(c1ccoc1)N1CCCC(N2CCN(c3cccc(Cl)c3)CC2)C1 (configuration not stated)	-8.0	4.0	-0.5	-5.2	-46.1*
COc1ccc(C(=O)n2cc(C(=O)c3cc(C)ccc3O)cn2)cc1	0.8	2.7	-0.2	-2.6	2.2
COc1ccc(C(=O)NC(=S)Nc2ccccc2N2CCOCC2)cc1[N+](=O)[O-]	-0.7	2.9	-0.4	1.0	-1.1
COc1ccc(CNC(=O)c2c(C)cc(=O)oc2C)cc1	1.0	1.4	0.6	0.2	-33.3*
Cc1cccc(C)c1NC(=O)CN(C)C(=O)[C@H](C)NC(=O)c1ccco1	-3.1	3.9	-0.3	6.9	-80.4*
COc1ccccc1NS(=O)(=O)c1cccc(C(=O)N/N=C/c2c(CO)cnc(C)c2O)c1	-3.3	12.6	15.9	-7.0	-30.5*
N#Cc1cccc(NC(=O)Nc2cccs2)c1	3.3	42.0*	1.3	-9.9	-53.3*
COc1ccc2c(c1)CC(C(=O)Nc1cc(OC)c(OC)c(OC)c1)CO2 (configuration not stated)	7.3	2.7	0.0	5.4	3.7
O=C(NCc1ccc2c(c1)CCN2C(=O)c1ccccc1)Nc1cccc(C(F)(F)F)c1	-4.8	2.3	0.3	-2.8	-43.0*
COC(=O)c1cc2sccc2n1Cc1c(C)cc(C)cc1C	3.7	0.0	-0.3	3.8	18.9
CCCN1C(=O)/C(=C/c2ccncc2)SC1=S	-1.4	0.4	-0.6	-2.1	-4.5
O=C(CCS(=O)(=O)c1ccccc1)N1CCN(c2cccc(C(F)(F)F)c2)CC1	-6.2	20.5	-1.3	-9.7	-19.8
COc1ccc(S(=O)(=O)N2CCN(CCOc3ccc(Br)cc3)CC2)cc1OC	14.5	3.5	1.1	-2.8	-8.6
CC(=O)N1CCC(O)(c2cccc(C(F)(F)F)c2)CC1	8.5	1.4	0.9	5.7	-3.1
COc1cccc(N2CCN(C(=O)c3cnc4c(-c5ccccc5)c(C)nn4c3C)CC2)c1	0.6	0.3	0.0	-5.0	-19.5
COc1ccccc1N1CCN(CC(O)COCc2cccs2)CC1 (configuration not stated)	-4.0	7.2	0.0	1.4	-36.8*
Cc1ccc(-n2nc(C)c3c(C(=O)NCc4ccccc4)cc(C4CC4)nc32)cc1	2.0	3.8	1.4	-2.5	17.9
CC(C)Cc1ccc(C(C)C(N)=NCCc2ccccc2)cc1 (configuration not stated)	-6.2	30.3*	3.5	-8.0	19.5
COc1cccc(N2CCN(C(=O)C3CCN(S(=O)(=O)c4c(C)noc4/C=C/c4ccccc4F)CC3)CC2)c1	-6.5	7.1	0.4	-1.1	4.5
Cc1ccc(C)c(N2CCN(CCCNC(=O)CCC(=O)N3CCOc4ccc(Cl)cc43)CC2)c1	-0.3	17.4	2.0	-9.9	-2.2
SMILES	TRHR PAM	D1 agonist	TRHR agonist	D1 potentiator	D1 antag
C=C(C)c1cc2c(s1)c1cnn(Cc3ccccc3F)c(=O)c1n2C	7.5	10.3	1.2	17.6	32.2
Cc1cccc(NC(=O)CCN2CCN(c3ccccc3F)CC2)c1	4.5	1.9	0.0	-1.8	-12.9
O=C(NCc1ccc(F)cc1)c1cc(-c2ccc(Cl)cc2)n[nH]1	-2.3	-1.1	-0.5	-3.1	6.7
COc1ccc(OC)c(CNS(=O)(=O)c2cc(-c3onc(C)c3C)ccc2C)c1	1.1	2.1	-0.5	-7.5	-38.1*
CC(=O)c1ccc(N2CCN(C(=O)c3n[nH]c4ccccc34)CC2)cc1	-2.6	6.8	-0.6	1.4	-33.1*
CCN1CCN(Cc2c(O)ccc3oc(C)c(C(=O)Nc4ccc(OC)cc4)c23)CC1	-1.0	4.8	0.2	-2.5	-1.5
CN(CCOc1ccccc1)C(=O)c1cc(S(=O)(=O)N2CCOCC2)ccc1Cl	-2.1	0.3	-0.5	-6.7	-19.4
COc1cc(Cl)c(C)cc1NC(=O)NC1COc2ccccc2C1 (configuration not stated)	8.8	0.9	-0.1	2.4	-3.4
CCc1ccc(N=C2NC(=O)/C(=C/c3cc(OC)c(O)c(OC)c3)S2)cc1	8.0	21.0	19.4	-1.8	0.7
Cc1cc(-c2cccs2)c2c(N)c(C(=O)c3ccc4c(c3)OCO4)sc2n1	-7.3	60.7*	18.4	6.8	13.6
OCc1cn(Cc2ccc(O)c3ncccc23)cn1	1.0	5.8	-0.1	17.0	18.7
O=C1NC(=O)/C(=C\c2ccc(Oc3cnccn3)cc2)S1	0.2	0.6	-0.5	-7.2	-8.2
CCOc1ccc(OCc2ccc(C(=O)N(CC)CC)cc2)cc1	-3.2	16.0	-0.1	-6.3	-42.1*
Cc1onc(-c2ccccc2)c1C(=O)OCC(=O)Nc1ccccc1	14.8	5.2	0.4	1.3	-11.5
CCCN1C(=O)/C(=C\C=C2/Sc3ccccc3N2CCO)SC1=S	-2.3	30.2*	13.9	-5.4	2.3
Cn1c(=O)n(C)c2cc(NC(=O)COc3ccc(F)cc3F)ccc21	1.3	1.4	-0.1	-6.0	-14.3
S=C(NCCc1ccccc1)Nc1ccc(Cl)cc1Cl	-7.4	13.0	-0.6	-5.2	-32.6*
CN(CC(=O)Nc1ccccc1Cl)CC(=O)c1c(N)n(Cc2ccccc2)c(=O)n(C)c1=O	4.0	2.1	0.0	9.2	-31.8*
CC(C)Oc1ccc(CNC(=O)C2CCCCN2S(=O)(=O)c2ccc(F)cc2)cc1 (configuration not stated)	13.1	3.7	-0.5	-6.3	-39.7*
O=[N+]([O-])c1ccc(N/N=C/c2cccc(O)c2O)c(S(=O)(=O)N2CCOCC2)c1	-2.0	57.9*	0.1	-13.1	-76.5*
COCCN(Cc1ccccc1)C(=S)Nc1ccc(Cl)cc1	-8.3	4.3	0.1	-10.4	-36.2*
O=S(=O)(Nc1ccc(F)cc1F)c1ccc(-n2cccn2)cc1	-1.3	5.8	-0.1	-2.3	-8.7
COc1ccc(CNC(=O)C(CC(C)C)NS(=O)(=O)c2ccc3c(c2)CCN3C(C)=O)cc1 (configuration not stated)	0.2	-1.3	-1.0	0.7	8.0
CCOCCN(C(=O)c1ccccc1Cl)c1cccc(C)c1C	17.4	-0.4	-0.1	-8.9	-38.4*
Cc1ccc(CNC(=O)c2ccc(CSCc3ccccc3C)o2)cc1	-1.2	26.1	2.0	-2.5	-12.6
CC(=O)c1c(C)[nH]c(C(=O)Nc2nc(-c3ccc(Cl)cc3)cs2)c1C	8.4	21.3	-0.5	-14.8	-31.6*

Bioassay records: PubChem BioAssay, National Center for Advancing Translational Sciences (NCATS)
